The values below come from PubChem BioAssay AID485347 (National Center for Advancing Translational Sciences (NCATS), 2010).

Screen size: about 340,000 compounds; about 1,200 (0.35%) were called active. The full list was thinned out, with actives kept by preference. A number with no mark means an inactive call.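 How the source made its calls: active means potentiation over 3 SD above the plate norm (cut at about 30% in these data); inactive means the rest.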

D(2) dopamine receptor (Homo sapiens), sequence (P14416 whole entry, looked up): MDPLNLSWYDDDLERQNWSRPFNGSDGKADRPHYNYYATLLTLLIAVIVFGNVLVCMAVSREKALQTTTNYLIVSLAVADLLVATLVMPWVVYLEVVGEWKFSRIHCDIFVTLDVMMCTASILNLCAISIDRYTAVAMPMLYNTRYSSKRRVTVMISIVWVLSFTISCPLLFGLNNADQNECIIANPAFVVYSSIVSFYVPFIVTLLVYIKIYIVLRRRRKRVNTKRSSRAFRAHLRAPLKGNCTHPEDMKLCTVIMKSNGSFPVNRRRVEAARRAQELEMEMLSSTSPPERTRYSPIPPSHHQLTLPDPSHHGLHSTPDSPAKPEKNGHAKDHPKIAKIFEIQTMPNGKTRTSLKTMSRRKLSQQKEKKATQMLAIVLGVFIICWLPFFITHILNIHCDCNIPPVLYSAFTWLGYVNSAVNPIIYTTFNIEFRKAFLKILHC

This assay concerns the target D(2) dopamine receptor (Homo sapiens) (UniProt P14416). Briefly: HTS Assay for Positive Allosteric Modulators of the Human D2 Dopamine Receptor: Primary Screen for Potentiators. Further: 0% is about no effect. Particulars: HEK293 T-REx D2, calcium flux, EC20 dopamine potentiation; at 10 µM; hits give high values. From the text:
NIH Chemical Genomics Center [NCGC] NIH Molecular Libraries Probe Centers Network [MLPCN] MLPCN Grant: NS064831-01 Assay Submitter (PI): David Sibley Dopamine receptors (DARs) are involved in the etiology and/or therapy of a number of neuropsychiatric and endocrine disorders. For instance, all receptor-based antiparkinsonian drugs work via stimulating the D2 DAR subtype whereas all FDA-approved antipsychotic agents are antagonists of this receptor. […] There are three different types of allosteric modulators that we are seeking, two of which will stimulate or augment receptor signaling, allosteric agonists and potentiators, while the third, allosteric antagonists, will attenuate receptor signaling. The present primary screening assay measures compound potentiation of an EC20 dopamine response by tracking calcium flux in a […], inducible Hek293 Trex D2 cell line.
Freshly passaged cells are plated in 1536 well black, clear bottom plates at a density of 4000 cells/well in 3 ul of complete media containing 1x tetracycline inducer. After an overnight incubation at 30 C in 5% CO2, cells are loaded with 2 ul of the no wash Calcium Assay Kit (ABD Bioquest) and incubated at room temperature for 30 to 90 minutes. A 10 cycle (1 second/cycle) baseline measurement is taken and then the FDSS online 1536 pintool delivers 23 nl of compound library (as well as dopamine controls) to the plate. The plate is measured for kinetically at 1 cycle/sec for 180 seconds and is considered to be the agonist portion of the assay (eg, compounds which activate a positive calcium response during this portion are flagged as potential agonists). Following the 180 second read, 1 ul of an EC20 of dopamine is delivered by an onboard pipette head. Measurements are taken kinetically for an additional 180 seconds.
On the technique in general: Calcium flux is commonly read through the fluorescence of an indicator in the cells.
As for `O=C(NCC(c1cccnc1)N1CCN(c2ccccc2)CC1)Oc1ccccc1` (stereo not given), the potentiation is 43.6% (active).

For `Cc1ccc(NC(=O)N(Cc2ccc3c(c2)OCO3)C2CCN(Cc3ccccc3)CC2)cc1F`, the potentiation is 2.88%. To `Cc1cccc(Cn2cccc(C(=O)Nc3ccc4c(c3)OCCO4)c2=O)c1` belongs -8.38%; to `COc1ccccc1N1CCN(C(CNC(=O)Oc2ccccc2)c2cccnc2)CC1` (stereo not given), -0.508%. To `COC(=O)C(c1ccccc1)N1CCCCCC1` (stereo not given) belongs 5.6%.
